Results on six compounds are retold here after PubChem BioAssay.

Assay [1] is described as follows: kinase inhibitors against Plasmodium liver-stage infection, cell-based, known kinase inhibitor set, luminescence, hepatoma host viability (AID 624392; call rule not given here;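 note: infected cells incubated roughly two days before readout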). As to conditions: Plasmodium liver stage in hepatoma cells, luciferase luminescence, concentration not given here; liver cell % of control: measured here: host liver cell viability; parasite % of control: stronger effect = lower value.

Assay [2] in a line: modulators of glucocorticoid suppression of NF-kB, cell-based, luciferase, IL-1B stimulus, dexamethasone (AID 624486; call rule not given here;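 for percent of negative control (+Dex): 100% = mean signal of vehicle control wells on the plate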). As to conditions: NF-kB luciferase reporter, IL-1B + dexamethasone, luminescence; percent of negative control (+Dex): actives lie on both sides, concentration not given here; z-score: measured here: IL-1B alone, no Dex.
Assay [3] is described as follows: kinase inhibitors altering Pseudomonas killing of worms, whole organism (AID 651566; call rule not given here;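 note: tested at 14 µM; sign flipped so higher z means a lower ratio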). The settings on record: C. elegans killed by P. aeruginosa, survival ratio.
The nature of assay [4]: activators of macrophage pro-inflammatory response, cell-based, murine, luminescence (AID 652131; call rule not given here). As to conditions: murine macrophage pro-inflammatory reporter, stronger effect = higher value.
Assay [5] in a line: survival rescue of mitochondrial mutant cells in low glucose, primary screen, MELAS cybrids, Rieske KO mouse fibroblasts, CellTiter-Glo (AID 1508586;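 active = mean z-score across replicates of 1.96 or higher in either the MELAS or the Rieske mutant cell line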;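 note: z relative to plate mean and SD of compound and empty wells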).
A short description of assay [6]: ovarian cancer cell viability with rucaparib, profiling panel, oncology-focused library, rucaparib conditional (AID 1508598). The settings on record: patient-derived ovarian cancer cells, CellTiter-Glo viability, 144 h, stronger effect = lower value.
Assay [7] is described as follows: viability rescue of complex I mutant cybrids, primary screen, cell-based, galactose medium, ATP luminescence (AID 1645843;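 active = z-score of at least 1.8 in each of two replicates, scored against plate mean and spread of sample wells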;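 note: positive z means more ATP and so rescue of galactose-driven cybrid death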). As to conditions: complex I mutant cybrid cells, 72 h, stronger effect = higher value.
The mark [8] stands for this setting: MELAS cybrid survival, CellTiter-Glo 48 h, stronger effect = higher value.
The mark [9] stands for this setting: Rieske KO mouse fibroblast survival, CellTiter-Glo 72 h.

Structures are written as SMILES. Calls of active or inactive are those of the source.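 Rule for the calls, unless noted: active = normalized viability below 100% at a tested concentration; inactive = the rest.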

As for `COc1cc2ncn(-c3cc(OCCc4ccccc4)c(C(N)=O)s3)c2cc1OC`, the liver cell % of control in assay [1] amounted to 140%. In addition, the parasite % of control in assay [1] was 71.4% (inactive). The percent of negative control (+Dex) in assay [2] is 95% (inactive). The z-score is 0.89 in assay [2]; -0.32 (inactive) in assay [3]; 0.419 (inactive) in assay [4]; -0.0219 (inactive) in assay [5] (setting [8]); -0.0569 in assay [5] (setting [9]).
The compound `Cc1cccc(Nc2ncc(-c3ccccc3)o2)c1` yielded a liver cell % of control in assay [1] of 79.5%. In addition, the parasite % of control in assay [1] was 180% (inactive). For the same compound, in assay [2], the percent of negative control (+Dex) was 272% (active). The z-score in assay [2] was 15.2; in assay [3], -1.25 (inactive); in assay [4], 1.33 (inactive); in assay [5] (setting [8]), 0.673 (inactive); in assay [5] (setting [9]), -0.569.
For `C[C@@]12CC[C@H]3c4ccc(O)cc4C[C@@H](CCCCCCCCCS(=O)CCCC(F)(F)C(F)(F)F)[C@H]3[C@@H]1CC[C@@H]2O` (some centres not stated), the viability is 127% (inactive) in assay [6] (at 0.000305 µM, OCI-C5x cells, with rucaparib 10 µM, 100% = cells with rucaparib alone); 99.5% (active) in assay [6] (at 0.000305 µM, OCI-C5x cells, without rucaparib); 110% (inactive) in assay [6] (at 0.000305 µM, OCI-P5x cells, with rucaparib 20 µM, 100% = cells with rucaparib alone); 107% (inactive) in assay [6] (at 0.000305 µM, OCI-P5x cells, without rucaparib); 116% (inactive) in assay [6] (at 0.00122 µM, OCI-C5x cells, with rucaparib 10 µM, 100% = cells with rucaparib alone); 98.6% (active) in assay [6] (at 0.00122 µM, OCI-C5x cells, without rucaparib). The viability is 109% (inactive) in assay [6] (at 0.00122 µM, OCI-P5x cells, with rucaparib 20 µM, 100% = cells with rucaparib alone); 112% (inactive) in assay [6] (at 0.00122 µM, OCI-P5x cells, without rucaparib); 118% (inactive) in assay [6] (at 0.00488 µM, OCI-C5x cells, with rucaparib 10 µM, 100% = cells with rucaparib alone); 110% (inactive) in assay [6] (at 0.00488 µM, OCI-C5x cells, without rucaparib); 116% (inactive) in assay [6] (at 0.00488 µM, OCI-P5x cells, with rucaparib 20 µM, 100% = cells with rucaparib alone); 117% (inactive) in assay [6] (at 0.00488 µM, OCI-P5x cells, without rucaparib). Also, the viability in assay [6] (at 0.0195 µM, OCI-C5x cells, with rucaparib 10 µM, 100% = cells with rucaparib alone) was 118% (inactive); in assay [6] (at 0.0195 µM, OCI-C5x cells, without rucaparib), 108% (inactive); in assay [6] (at 0.0195 µM, OCI-P5x cells, with rucaparib 20 µM, 100% = cells with rucaparib alone) it was 116% (inactive); in assay [6] (at 0.0195 µM, OCI-P5x cells, without rucaparib), 122% (inactive); in assay [6] (at 0.0781 µM, OCI-C5x cells, with rucaparib 10 µM, 100% = cells with rucaparib alone), 114% (inactive); in assay [6] (at 0.0781 µM, OCI-C5x cells, without rucaparib) it was 112% (inactive). The viability in assay [6] (at 0.0781 µM, OCI-P5x cells, with rucaparib 20 µM, 100% = cells with rucaparib alone) is 119% (inactive); in assay [6] (at 0.0781 µM, OCI-P5x cells, without rucaparib) it was 118% (inactive); in assay [6] (at 0.313 µM, OCI-C5x cells, with rucaparib 10 µM, 100% = cells with rucaparib alone), 119% (inactive); in assay [6] (at 0.313 µM, OCI-C5x cells, without rucaparib), 125% (inactive); in assay [6] (at 0.313 µM, OCI-P5x cells, with rucaparib 20 µM, 100% = cells with rucaparib alone) it was 122% (inactive); in assay [6] (at 0.313 µM, OCI-P5x cells, without rucaparib), 120% (inactive). Also, the viability in assay [6] (at 1.25 µM, OCI-C5x cells, with rucaparib 10 µM, 100% = cells with rucaparib alone) is 123% (inactive); in assay [6] (at 1.25 µM, OCI-C5x cells, without rucaparib), 112% (inactive); in assay [6] (at 1.25 µM, OCI-P5x cells, with rucaparib 20 µM, 100% = cells with rucaparib alone), 119% (inactive); in assay [6] (at 1.25 µM, OCI-P5x cells, without rucaparib) it was 121% (inactive); in assay [6] (at 5 µM, OCI-C5x cells, with rucaparib 10 µM, 100% = cells with rucaparib alone), 124% (inactive); in assay [6] (at 5 µM, OCI-C5x cells, without rucaparib), 128% (inactive). Further, the viability in assay [6] (at 5 µM, OCI-P5x cells, with rucaparib 20 µM, 100% = cells with rucaparib alone) was 119% (inactive); in assay [6] (at 5 µM, OCI-P5x cells, without rucaparib) it was 122% (inactive).
With `COc1cccc(-n2ncc3c(N/N=C/c4ccc(S(C)(=O)=O)cc4)ncnc32)c1`, the liver cell % of control in assay [1] came out at 107%. Moreover, the parasite % of control in assay [1] was 26.1% (inactive). Moreover, the percent of negative control (+Dex) in assay [2] was 136% (active). Moreover, the z-score is 0.965 in assay [2]; -1.31 (inactive) in assay [3]; -0.723 (inactive) in assay [4]; 1.75 (inactive) in assay [5] (setting [8]); -0.0857 in assay [5] (setting [9]).
Compound `COc1cc2ncn(-c3cc(OCc4ccccc4Cl)c(C(N)=O)s3)c2cc1OC` showed a liver cell % of control in assay [1] of 147%. The parasite % of control in assay [1] is 37.4% (inactive). Also, the percent of negative control (+Dex) in assay [2] is 112% (inactive). Besides, the z-score is 0.395 in assay [2]; -0.73 (inactive) in assay [3]; -0.517 (inactive) in assay [4]; 0.0989 (inactive) in assay [5] (setting [8]); -0.32 in assay [5] (setting [9]).
With `CC1=C(C(=O)N2CC(=O)N(CC(C)C)CC(OCc3ccccc3)C2)OCCO1` (configuration not stated), the z-score in assay [5] (setting [8]) is 0.636 (inactive); in assay [5] (setting [9]), -0.606; in assay [7], 0.39 (inactive).
